These results are taken from PubChem BioAssay (NCATS).

Results filed as inconclusive are left out. A call without a number means that no potency is given here. The source made the active and inactive calls. Calls follow the shape of the dose curve; as a rule, active = well fitted cell-killing curve with a large enough effect; inconclusive = small, poorly fitted or top-dose-only effect, or effect the other way; inactive = flat fitted curve, though single readings scatter.

The nature of the assay: Cell Viability - HUV-EC-C (AID 542). Also: nearly all actives have a fitted effect of over 35% in size. As to conditions: HUV-EC-C endothelial cell viability, qHTS; series mostly up to 92.2 µM. The text has this:
NIH Chemical Genomics Center [NCGC]
NIH Molecular Libraries Screening Centers Network [MLSCN]
National Institutes of Environmental Health Sciences [NIEHS]
National Toxicology Program [NTP]
We have developed a 1536-well cell-based assay for quantitative high throughput screening (qHTS) against a number of cell lines to determine in vitro cytotoxicity of small molecules. This particular assay uses the HUV-EC-C cell line which is derived from normal human vascular endothelial cells.
NCGC Assay Protocol Summary:
The CellTiter-Glo luminescent cell viability assay (Promega) is a homogeneous method to measure the number of viable cells in culture. The end point readout of this assay is based on quantitation of intracellular ATP, an indicator of metabolic activity, using the luciferase reaction. Luciferase catalyzes the oxidation of beetle Luciferin to oxyluciferin and light in the presence of ATP. The luminescent signal is proportional to amount of ATP present.
Using the CellTiter-Glo luminescent cell viability assay, the amount of cellular ATP was measured in the HUV-EC-C cell line with complete culture medium following compound treatment for 40 hours. The assay was performed in opaque white Kalypsys 1536-well plates. In the screen, tamoxifen and doxorubicin were used as positive controls. Library compounds were measured for their ability to cause acute toxicity in the cell line, as reflected by a decrease in intracellular ATP levels, in a concentration-dependent manner. […] AC50 values were determined from concentration-response data modeled with the standard Hill equation.
qHTS protocol for CellTiter Glo HUV-EC-C cellular assay
[Step] [Parameter] [Value] [Description]
1. Reagent; 5 uL; 1000 HUV-EC-C cells/well
2. Time; 5 hr; 37 °C incubation
4. Controls; 23 nL; Tamoxifen 0.34 uM to 100 uM & Doxorubicin 0.02 nM to 100 uM
5. Time; 40 hr; 37 °C incubation
6. Reagent; 5 uL; CellTiter Glo reagent
7. Time; 20 min; Room Temperature
8. Detection; Luminescence; Viewlux plate reader
Keywords: cell viability, cytotoxicity, HUV-EC-C cell line, luminescence, NTPHTS, NTPHTS_NCGC, NIEHS, EPA, DSSTox, MLSMR, MLSCN, NIH Roadmap, qHTS, NCGC
Regarding `CCCCCCCCC`, the Potency result was “inactive”. Then `Cc1ccc([N+](=O)[O-])c(N)c1`, with “inactive”. Consider `C=CCCCC`, for which the Potency entry is “inactive”. To `CC(=O)Nc1ccc(N)cc1` belongs “inactive”; to `CC(=O)c1nccs1`, “inactive”.

For `Nc1cccc(S(=O)(=O)O)c1`, the Potency result is “inactive”. To `O=[N+]([O-])c1ccc(CCO)cc1` belongs “inactive”. For the compound `CCC(C)=O`, the Potency result was “inactive”.

With `CSCCC=O`, the Potency entry is “inactive”. Consider `C[C@@H]1CC2(OC[C@]3(C)O[C@H]23)O[C@H]2C[C@@]3(C)[C@@H]4CC[C@H]5C(C)(C)C(O[C@@H]6OC[C@@H](O)[C@H](O)[C@H]6O)CC[C@@]56C[C@@]46CC[C@]3(C)[C@@H]12` (stereo not given in full), for which the Potency entry is “inactive”. Then `O=C(O)CNC(=O)c1ccc(CO)o1`, with “inactive”; and `O=Cc1cccc(Br)c1`, with “inactive”; and `Cc1cccc([N+](=O)[O-])c1C(=O)O`, with “inactive”. To `Cc1cc(C)cc(N)c1` belongs “inactive”. Then `CCCCCCO`, with “inactive”; and `Cc1c(N)cccc1N`, with “inactive”. Consider `C=C(C)C(N)=O`, for which the Potency result is “inactive”. Then `CCCCCCCCC/C=C/CC1CC(=O)OC1=O` (stereo not given), with “inactive”; and `OC1CCCC1`, with “inactive”. In the case of `O=[N+]([O-])c1ccc(NCCO)c(OCCO)c1`, the Potency result was “inactive”. To `O=C(O)c1ccc(CO)o1` belongs “inactive”; to `COc1ccccc1[N+](=O)[O-]`, “inactive”. Regarding `COc1cccc2sc(N)nc12`, the Potency entry was “inactive”.

`C=CCCCCCC`: the Potency entry is “inactive”. Then `N#CCc1ccccc1[N+](=O)[O-]`, with “inactive”; and `C1COC1`, with “inactive”; and `O=c1[nH][nH]c(=O)c2cc([N+](=O)[O-])ccc12`, with “inactive”. To `CCCCCCCCN` belongs “inactive”.

Take `Cc1ccc(Cl)cc1N`: the Potency entry was “inactive”. To `CCCCC(C=O)CC` (stereo not given) belongs “inactive”. Then `BrC/C=C/CBr`, with “inactive”; and `Nc1cc(S(=O)(=O)O)ccc1O`, with “inactive”; and `CCC1CO1` (stereo not given), with “inactive”. To `CC(C)(O)C(=O)O` belongs “inactive”; to `C=C(C)C(=O)OCCCCCC`, “inactive”. As for `O=C(O)c1cccc(Cl)c1Cl`, the Potency result was “inactive”. To `C=CCOC(=O)COCCC(C)C` belongs “inactive”; to `Cc1cccc2sc(N)nc12`, “inactive”. To `CCOC(=O)C(C)C(C)=O` (stereo not given) belongs “inactive”. Then `CCCCCCCCCCCCC1CO1` (stereo not given), with “inactive”.
